High-throughput results as filed in PubChem.
PABP FP inh = PABP poly(A) RNA binding inhibitors, primary screen, biochemical, fluorescence polarization, uHTS | Polyadenylate-binding protein 1 (Homo sapiens), P11940 | calls only at 35 µM | AID 2014, 2009 | 290,000 tested, 1% active;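 note: calls also rest on retests at 20 µM and on dose response follow-up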
ABCB6 inh 2 = ABCB6 transporter inhibitors, primary screen, K562-ABCB6 cells, flow cytometry, MLPCN library; ATP-binding cassette sub-family B member 6 (Homo sapiens), Q9NP58; K562-ABCB6 porphyrin accumulation, 1 h; stronger effect = lower value; fluorescence ratio to DMSO, % at 10 µM; 360,000 tested, 0.19% active; AID 602162, 2011;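 active = fluorescence ratio to DMSO below 75%, the collection mean minus 3 SD; inconclusive = too few cells collected in the well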;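 note: signal is porphyrin accumulated inside mitochondria; lower ratio means ABCB6 inhibition with less porphyrin fluorescence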
PABP1 MLLE inh = inhibitors of PABP1 MLLE–PAM2 peptide binding, primary screen, biochemical, fluorescence polarization, FITC-PAM2, GST-MLLE | Polyadenylate-binding protein 1 (Homo sapiens), P11940 | inhibition, % at 20 µM | 360,000 tested, 0.36% active | AID 588489, 2011; in the data active = inhibition above about 35%, passing the limit was not always enough
PHOSPHO1 inh = PubChem AID 1565; Phosphoethanolamine/phosphocholine phosphatase (Homo sapiens), Q8TCT1; recombinant PHOSPHO1, absorbance phosphatase assay; inhibition, % at 13.3 µM; 290,000 tested, 1.1% active; in the data active = inhibition above about 60%
Target sequence (Q8TCT1 whole entry, looked up): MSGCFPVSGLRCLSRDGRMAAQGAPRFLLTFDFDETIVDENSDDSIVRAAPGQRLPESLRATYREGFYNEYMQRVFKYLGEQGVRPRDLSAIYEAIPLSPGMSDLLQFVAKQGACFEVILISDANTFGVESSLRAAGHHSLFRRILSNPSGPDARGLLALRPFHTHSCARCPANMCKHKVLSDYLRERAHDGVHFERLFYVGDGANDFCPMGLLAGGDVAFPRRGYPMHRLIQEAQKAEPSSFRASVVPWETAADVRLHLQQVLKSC
eIF4H FP inh = human eIF4H binding inhibitors, primary screen, translation initiation inhibitor project, biochemical, uHTS, fluorescence polarization | Eukaryotic translation initiation factor 4H (Homo sapiens), Q15056 | eIF4H fluorescence polarization binding assay | inhibition, % at 35 µM | 290,000 tested, 0.94% active | AID 2012, 2009;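 note: calls also rest on retests at 20 µM and on dose response follow-up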
AI-2 QS mod = Vibrio harveyi AI-2 quorum sensing modulators, primary screen, JMH597 strain, luminescence/OD600 ratio | AID 2094, 2009 | activity change, % at 7.5 µM | Vibrio harveyi JMH597 AI-2 luminescence/OD600 ratio, 9 h; stronger effect = lower value; strain lacks LuxN and CqsS sensors; 0 = neutral-control median | 300,000 tested, 0.4% active; in the data active = activity change below about -75%, passing the limit was not always enough; inconclusive = no clear call, values can overlap the other calls;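 note: luminescence divided by OD600 gain over 9 h not by final OD600 alone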
Large screens that a line does not name were inactive. The list is not random: actives were taken first. Their share in the collection is about 2.6%. Unless noted, the rule behind the calls is not given here.

O=C(O)c1cccc(Cn2c(Cl)c(/C=N/NC(=O)c3cc4ccccc4cc3O)sc2=O)c1	PABP FP inh active, eIF4H FP inh 102.4
O=C(CN1C(=O)S/C(=C/c2ccncc2)C1=O)N1CCOCC1	PABP1 MLLE inh 49
CCC1=C/C(=C/c2sc3ccccc3[n+]2CC)CC(C)(C)C1	none (no result: ABCB6 inh 2, PABP1 MLLE inh)
Cn1ccnc1SCC(=O)Nc1ccc(Oc2ccccc2)cc1	PHOSPHO1 inh 84
CC1=Nc2cc(C(=O)NCC3CCCO3)ccc2Sc2ccc(C)cc21 (stereo not given)	none
Nc1ccccc1C(=O)NN=Cc1cccnc1	none (no result: PABP FP inh, PHOSPHO1 inh, eIF4H FP inh, AI-2 QS mod)
C=CCNc1sc(C(=O)C(C)(C)C)c(N)c1C#N	none
CN1CCN(CC(=O)Nc2sc3c(c2C(=O)Nc2ccccc2)CCCC3)CC1	PABP FP inh active
O=C1c2ccccc2C(=O)C12OC2c1cccc2ccccc12 (stereo not given)	PHOSPHO1 inh 66
CCOc1ccccc1NC(=O)c1cccc(NC(=O)C(C)C)c1	PHOSPHO1 inh 61.0
O=C(COC(=O)c1ccc2c(c1)OCO2)Nc1nc(-c2ccccc2)cs1	PABP FP inh active
Cc1ccc(Nc2c([N+](=O)[O-])ccc3c2=NC2(CCCCC2)N=3)cc1	PABP1 MLLE inh 39
COC(=O)[C@@H](NC(=O)Nc1cccc(OC)c1)C(C)C	PHOSPHO1 inh 60
COc1cccc(CN2CCC2(C)C(=O)NCc2cccc(C(F)(F)F)c2)c1OC (stereo not given)	none (no result: PABP FP inh, PHOSPHO1 inh, eIF4H FP inh, AI-2 QS mod)
O=C1CS/C(=N/N=C/c2ccccc2)N1c1ccc(O)cc1	none (no result: AI-2 QS mod)
Oc1c(C(c2ccccn2)N2CCC(Cc3ccccc3)CC2)cc(Cl)c2cccnc12 (stereo not given)	AI-2 QS mod inconclusive (no result: ABCB6 inh 2, PABP1 MLLE inh)
CCCC(=O)Nc1nc2ccc(OC)cc2s1	none
COc1cc(N=c2ssnc2Cl)cc(OC)c1	none
Cc1ccc(-c2ccc(SCC(=O)NC3CCCCC3)nn2)cc1	PHOSPHO1 inh 62
O=c1c2ccccc2nc(N/N=C/c2ccc(O)cc2)n1O	PHOSPHO1 inh 88
O=C(CSc1nc(-c2ccccc2)cs1)NC(=O)NCc1ccco1	none
O=C(Nc1ccc2c(c1)OCO2)c1cc(C2CCCCN2S(=O)(=O)c2ccccc2)on1 (stereo not given)	none (no result: PABP FP inh, PHOSPHO1 inh, eIF4H FP inh, AI-2 QS mod)
Cc1ccc(C(c2cc(Cl)c3cccnc3c2O)N2CCN(C)CC2)cc1 (stereo not given)	PABP1 MLLE inh 48, AI-2 QS mod -169
Cc1cccc(/C=C/C(=O)c2ccc(NC3=NCCCS3)cc2)c1	none
O=[N+]([O-])c1cc(-n2cnnn2)ccc1N1CCC(Cc2ccccc2)CC1	none
O=C(C[n+]1cccc2ccccc21)c1ccc(Cl)cc1	PABP FP inh active
CC1=C(C(=O)N(C(C)C)C(C)C)CC(CC(=O)NC(c2ccccc2)c2ccccc2)C(=O)N1Cc1ccc(C(C)(C)C)cc1 (stereo not given)	none (no result: PABP FP inh, PHOSPHO1 inh, eIF4H FP inh, AI-2 QS mod)
CCOC(=O)N1CCN(C(=O)CSc2ccc(-c3ccc(OC)cc3)nn2)CC1	PHOSPHO1 inh 68
CC1CCC2(CC1)NC(=O)N(CC(=O)Nc1sc3c(c1C(N)=O)CCC3)C2=O (stereo not given)	PABP FP inh active, eIF4H FP inh 76.0
O=C(N/C(=C\c1ccccc1)C(=O)N1CCOCC1)c1ccccc1Cl	PHOSPHO1 inh 63
Cc1ccccc1CC(=O)Nc1ccc2c(C)cc(=O)oc2c1	none (no result: PHOSPHO1 inh)
Cc1ccc(S(=O)(=O)NC(CC(C)C)C(=O)Oc2ccc3c4c(c(=O)oc3c2)CCC4)cc1 (stereo not given)	PHOSPHO1 inh 60.5
NC(=O)c1ccc(=O)n(Cc2ccc(F)c(F)c2)c1	none (no result: PHOSPHO1 inh)
O=C(NCCN1CCOCC1)C(=O)NCC1OCCN1S(=O)(=O)c1cc(F)ccc1F (stereo not given)	none
Oc1ccccc1N=Cc1ccc[nH]1	PABP FP inh active, eIF4H FP inh 49
COc1ccc([N+](=O)[O-])cc1N(CC(O)CN1CCCCC1)S(=O)(=O)c1ccc(C)cc1 (stereo not given)	PABP FP inh active, eIF4H FP inh 112
COc1cccc(N=C2NC(=O)/C(=C/c3cc([N+](=O)[O-])ccc3O)S2)c1	none
Cc1ccc(C)c(NS(=O)(=O)c2ccc3[nH]c(=O)oc3c2)c1	PABP FP inh active, eIF4H FP inh inconclusive
Cc1cc(C(=O)CSc2n[nH]c(N)n2)c(C)n1C1CC1	PHOSPHO1 inh 96
CC(=O)Nc1cccc(NC(=O)c2cc(-c3ccccn3)nc3ccc(Cl)cc23)c1	PABP FP inh active
COc1cc(CN2C[C@@H](CO)O[C@@H](n3cnc4c(NCc5ccncc5)ncnc43)C2)cc(OC)c1OC	none (no result: PABP FP inh, PHOSPHO1 inh, eIF4H FP inh, AI-2 QS mod)
Cc1cc(C(=O)NNC(=O)c2cccc(C(F)(F)F)c2)no1	none
COCCCN(C(C)=O)c1nc(-c2ccc(OC)cc2)cs1	ABCB6 inh 2 72
Cc1csc(=O)n1CCC(=O)OCC(=O)NCc1ccc(Cl)cc1Cl	none (no result: PABP FP inh, PHOSPHO1 inh, eIF4H FP inh)
Cc1ccc(C)c(NC(=O)CN(C)C(=O)[C@@H](NC(N)=O)C(C)C)c1	PABP FP inh inconclusive
COc1cccc(-n2c(CNC(=O)OC(C)(C)C)n[nH]c2=S)c1	PHOSPHO1 inh 84
Cc1ccc(Cn2cc(CN3CC(N4CCCC4)CS3(=O)=O)nn2)cc1 (stereo not given)	none (no result: PABP FP inh, PABP1 MLLE inh, PHOSPHO1 inh, eIF4H FP inh, AI-2 QS mod)
CCn1cc(/C=C(\NC(=O)c2cc(OC)c(OC)c(OC)c2)C(=O)NCCCN2CCOCC2)c2ccccc21	PHOSPHO1 inh 64.9
CCOc1ccc(Cl)cc1-c1cc(C(=O)Nc2ccc(Br)cc2)[nH]n1	none (no result: PABP FP inh, PHOSPHO1 inh, eIF4H FP inh, AI-2 QS mod)
CCc1nc2c(OCCOC)cccn2c1N(C)C(=O)Nc1ccccc1OC	none (no result: PABP FP inh, PHOSPHO1 inh, eIF4H FP inh, AI-2 QS mod)
Cc1csc(=O)n1CCC(=O)OCC(=O)NNC(=O)c1ccc(Cl)cc1	PABP1 MLLE inh 45 (no result: PABP FP inh, PHOSPHO1 inh, eIF4H FP inh, AI-2 QS mod)
COc1ccc(CCC(=O)Nc2cccc(Cl)c2)cc1	AI-2 QS mod -83
CC1CCN(c2ccccc2NC(=S)NC(=O)c2ccc(-c3cccc([N+](=O)[O-])c3)o2)CC1	PABP1 MLLE inh 42
Clc1ccc(C2=CC(c3ccco3)n3ncnc3N2)cc1 (stereo not given)	PABP FP inh active, eIF4H FP inh inconclusive
O=C(OCC(=O)c1c[nH]c2ccccc12)c1ccc([N+](=O)[O-])s1	AI-2 QS mod -99
N#CCOc1ccccc1CNC[C@H]1O[C@@H](n2cnc3c(=O)[nH]c(N)nc32)[C@H](O)[C@@H]1O	none (no result: PABP FP inh, PHOSPHO1 inh, eIF4H FP inh, AI-2 QS mod)
CCCCn1c(O)c(/C=C/C=C/C=Nc2ccccc2)sc1=S	eIF4H FP inh 54
Cc1ccc(S(=O)(=O)c2cc3ccccc3oc2=O)cc1	none
